Compounds with a hit are over-represented: about 2.6% of the library has one in this group of screens.
MLLE-PAM2 inh = inhibitors of microRNA-mediated deadenylation, human PABP1 MLLE binding | P11940 | GST-MLLE / FITC-PAM2 fluorescence polarization | inhibition, % at 20 µM | 360,000 compounds, 0.36% hits | AID 588489; in the data active = inhibition above about 35%, passing the limit was not always enough;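 note: plate controls were DMSO wells with GST-MLLE for no effect and wells lacking GST-MLLE protein for full effect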
Target sequence (P11940 whole entry, looked up): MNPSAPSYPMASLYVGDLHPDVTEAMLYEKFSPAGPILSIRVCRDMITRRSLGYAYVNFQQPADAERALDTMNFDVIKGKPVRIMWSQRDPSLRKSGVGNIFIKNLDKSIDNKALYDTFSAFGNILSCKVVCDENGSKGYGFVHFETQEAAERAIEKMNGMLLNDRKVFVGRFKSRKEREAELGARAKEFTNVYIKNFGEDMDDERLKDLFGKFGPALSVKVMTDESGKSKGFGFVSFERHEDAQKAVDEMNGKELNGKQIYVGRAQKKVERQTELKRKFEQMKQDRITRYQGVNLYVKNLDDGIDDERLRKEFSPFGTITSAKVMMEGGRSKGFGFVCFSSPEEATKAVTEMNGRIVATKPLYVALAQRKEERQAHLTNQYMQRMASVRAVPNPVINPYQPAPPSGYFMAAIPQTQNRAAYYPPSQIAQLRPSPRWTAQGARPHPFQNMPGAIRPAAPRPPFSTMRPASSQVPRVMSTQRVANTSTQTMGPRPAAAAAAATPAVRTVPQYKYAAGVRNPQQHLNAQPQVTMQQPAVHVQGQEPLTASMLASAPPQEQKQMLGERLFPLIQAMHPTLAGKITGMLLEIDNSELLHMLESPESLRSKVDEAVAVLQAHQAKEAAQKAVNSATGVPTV
eIF4H inh = inhibitors of RNA binding by human eIF4H; eIF4H fluorescence polarization binding assay; 290,000 compounds, 0.94% hits; inhibition, % at 35 µM; Q15056;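 note: calls also rest on retests at 20 µM and on dose response follow-up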
PHOSPHO1 inh = inhibitors of human PHOSPHO1 phosphatase | Q8TCT1 | recombinant PHOSPHO1, absorbance phosphatase assay | inhibition, % at 13.3 µM | 290,000 compounds, 1.1% hits | AID 1565; in the data active = inhibition above about 60%
PABP polyA inh = PABP-poly(A) binding inhibition. PABP-poly(A) RNA binding, fluorescence polarization. inhibition, % at 35 µM. 290,000 compounds, 1% hits. AID 2014;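 note: calls also rest on retests at 20 µM and on dose response follow-up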
CRFR2-BP antag = blocks CRF-induced signaling of the CRF-BP/CRF-R2 complex | HEK293 CRF-R2/CRF-BP, CRF-induced calcium fluorescence | inhibition, % at 11.8 µM | 350,000 compounds, 0.59% hits;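 active = inhibition of the ligand-induced calcium signal above about 50% at the single tested concentration, limit read from the data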
Numbers without * were called inactive; i = inactive; ? = inconclusive; . = not tested or not shown; + = active, no number; ! = a repeat was not active. Unless noted, the rule behind the calls is not given here.

SMILES | MLLE-PAM2 inh | eIF4H inh | PHOSPHO1 inh | PABP polyA inh | CRFR2-BP antag
CC(=O)C1=C(C)NC(SCC(=O)c2ccc(F)cc2)=C(C#N)C1CC(C)C (centres undefined) | 26 | 5 | -29 | 14 | -3
O=C(CN1CCN(c2ccc(F)cc2)CC1)Nc1ccccc1[N+](=O)[O-] | 17 | 60* | 40 | 40* | -25
Cc1cc(NC(=O)C(C)SCC(=O)N(C)Cc2c(F)cccc2Cl)no1 (centres undefined) | -12 | . | . | . | 16
COc1cccc(-n2nc3c(=S)[nH]nc(C)c3c2C)c1 | -25 | -1 | 60* | -4 | 11
COc1ccc(O)c(N)c1 | . | 96* | -10 | + | .
CC(C)(C)c1ccc(S(=O)(=O)NC(=O)C2(C)CCN2C(=O)CC2CCCCC2)cc1 (centres undefined) | -5 | . | . | . | .
C[C@@H]1CCCN1[C@H]1CS(=O)(=O)N[C@@H]1COCc1ccccc1 | 2 | . | . | . | .
CC(C)C1C(C#N)=C(N)SC(N)=C1C#N | 25 | -4 | 73* | 8 | -23
CCN(CC)C(=O)C1=C(C)N(CCCN2CCCC2=O)C(=O)C(CC(=O)NCCCN(C)C)C1 (centres undefined) | -7 | . | . | . | 14
S=c1[nH]nc(Nc2cccc(Cl)c2)s1 | -84 | -1 | 80* | -1 | -8
O=C(N/N=C/c1ccc(OC(=O)c2ccc(Br)cc2)cc1)c1ccncc1 | -6 | 79* | 2 | -17 | -2
O=C(Nc1ccc(-n2cnnn2)cc1)c1cc(S(=O)(=O)N2CCCC2)ccc1Cl | -36 | . | . | . | -1
Cc1ccc(S(=O)(=O)Nc2ccccc2/C=N/c2nc3ccccc3n2C)cc1 | 8 | 4 | 10 | 10 | 71*
c1ccc(CCNc2nc3ccccc3n3nnnc23)cc1 | 5 | 9 | -17 | 8 | -133
COc1ccc(C(=O)CN2CCN(S(=O)(=O)c3cccc([N+](=O)[O-])c3)CC2)cc1OC | 39* | -9 | -1 | 6 | 5
CC1=C(C(=O)OC(C)C)C(c2cccs2)N2C(=O)C(C)SC2=N1 (centres undefined) | 23 | -8 | 12 | -2 | 50*
Cc1c(C(=O)OCCOC(C)C)[nH]c2c1C(=O)CC(c1ccco1)C2 (centres undefined) | -4 | 59* | -6 | -7 | 2
Cc1ccc(CN=C(Nc2ccccc2)NC2CCCCC2)cc1 | -2 | -8 | 28 | 2 | -8
Cc1ccc(CNS(=O)(=O)c2ccc3c(c2)CCN3C(=O)CCCC(=O)O)cc1 | 2 | 1 | -19 | -2 | 6
Cc1c(C(=O)OCc2ccccc2)[nH]c2c1C(=O)CC(c1ccco1)C2 (centres undefined) | 8 | 81 | 6 | 0.7* | 14
C[C@@H]1CN([C@@H](C)CO)C(=O)c2cc(NS(=O)(=O)c3cccs3)ccc2O[C@H]1CN(C)Cc1ccc(C(F)(F)F)cc1 | -17 | . | . | . | -1
CCOC(=O)CSC1=C(C#N)C(c2ccc(Cl)cc2)C(C(=O)OC)C(=O)N1 (centres undefined) | 23 | -13 | -18 | 6 | 53*
c1ccc(Nc2cc(Nc3ccccc3)[nH]n2)cc1 | 10 | 0 | 69* | 7 | -10
O=C(NCc1cccnc1)c1cc(C2CCCN(S(=O)(=O)c3cccc4cccnc34)C2)on1 (centres undefined) | 0 | . | . | . | .
CC[n+]1ccc(C)c2cc(S(=O)C(F)(F)F)ccc21 (centres undefined) | 20 | ? | 28 | 73* | 7
SMILES | MLLE-PAM2 inh | eIF4H inh | PHOSPHO1 inh | PABP polyA inh | CRFR2-BP antag
COc1ccc(N2Cc3ccccc3C2=O)cc1 | 3 | -1 | 3 | 3 | 13
CCCn1c(C(C)NS(=O)(=O)c2ccccc2)n[nH]c1=S (centres undefined) | -14 | 1 | 34 | 0 | 62*
CC(C)OCCCn1c(=S)[nH]c2cc3c(cc2c1=O)OCO3 | -14 | -2 | 88* | 2 | -10
Clc1ccc(C=Cc2ccccn2)c(Cl)c1 | -12 | . | . | . | -5
CCc1ccc(CCC(=O)Nc2ccc(OC)cc2)o1 | -8 | -6 | -4 | 1 | 35
CC1=CC(C)(C)N2C(=O)C3(C(C#N)=C(N)Oc4cc(O)ccc43)c3c(C)c(C)cc1c32 (centres undefined) | -2 | -9 | 9 | -3 | 66*
S=c1[nH]nc(-c2ccc(Cl)cc2)n1/N=C/c1ccco1 | -31 | -7 | 48 | -8 | 27
CC(Nc1ccc(F)cc1)=[N+](C)CCNS(=O)(=O)c1ccc(Cl)cc1 | -121 | 11 | 5 | 51* | -5
Cc1ccc(O)c(N)c1 | 2 | . | . | . | -6
Cc1sc2nc(CSc3nc4ccccc4c(=O)n3CCCN3CCOCC3)[nH]c(=O)c2c1C | -75 | ? | 6 | 122* | -8
COC(=O)C1=C(C)N(c2ccc(OC)cc2)C(C)=C(C(=O)OC)C1c1ccccc1 | 12 | 2 | 19 | 4 | 52*
CC(c1ccc2ccccc2c1)c1ccccc1C(=O)O (centres undefined) | -3 | . | . | . | 12
CCOC(=O)c1c(O)c(O)c(C(=O)OCC)n1-c1ccccc1 | 6 | 1 | -6 | 9 | -8
Oc1ccccc1C=Nc1ccccc1-c1nc2ccccc2[nH]1 | -9 | 5.7* | -8 | 58* | 17
CSc1nnc([C@@H]2CCCN2C(=O)OC(C)(C)C)o1 | 11 | -3 | -4 | -11 | -1
CC(C)Oc1ccc(C(=O)NC2(C(F)(F)F)N=C3SCCN3C2=O)cc1 (centres undefined) | 46* | -7 | 10 | -8 | 5
NC(=S)N=Nc1c(O)[nH]c2c(Cl)cc(Cl)cc12 | 45* | . | . | . | -3
Nc1ccccc1NC1=CC(=O)CC(c2ccco2)C1 (centres undefined) | -11 | 91* | -6 | 91* | -1
CC(=O)c1ccc(NC(=O)CCc2nnc3ccc(N4CCC5(CC4)OCCO5)nn23)cc1 | -4 | 5 | 16 | 16 | 65*
O=C(O)c1ccc(N2C(=O)/C(=C/C=C/c3ccccc3)SC2=S)cc1 | 6 | 7 | 30 | 1 | 22
CCN1CCN(C(c2ccc(C(F)(F)F)cc2)c2ccc3cccnc3c2O)CC1 (centres undefined) | 41* | 4 | -102 | -15 | -4
CN1C(=O)C2(C(C#N)=C(N)N(c3cc(Cl)cc(Cl)c3)C3=C2C(=O)CCC3)c2ccccc21 (centres undefined) | -7 | 1 | 12 | 2 | 10
O=C(CSc1ccc(Cl)cc1)c1ccco1 | 32 | 87* | 11 | 38* | 8
CCc1ccc(C2C(C#N)=C(N)C(C#N)(C#N)C3=CCC(C(C)(C)C)CC32)cc1 (centres undefined) | 48 | 84* | 2 | 32 | -21
Cc1cc(C(=O)CSc2nnc(-c3ccc(Cl)cc3)n2C)c(C)n1CC1CCCO1 (centres undefined) | -6 | -6 | -82 | -6 | 2
COc1ccc(OC)c(C(=O)Cn2nnc3ccccc3c2=O)c1 | 6 | 2 | -17 | 0 | -19
O=C(CSc1nc2ccccc2c(=O)n1CCCO)NCc1ccccc1 | 38* | -13 | -6 | -1 | -2
CCCn1c(=O)n(C)c(=O)c2c(SCC(=O)NCC(c3ccccc3)N(C)C)nc(CC(C)C)nc21 (centres undefined) | -11 | 2 | -7 | 4 | 7
CCN(C(=O)c1ccc2c(=O)n3c(nc2c1)CCCCC3)c1cc(OC)ccc1OC | -6 | -2 | 65* | 2 | 4
COc1ccccc1NC(=O)CCc1nnc2ccc(N3CCCCC3)nn12 | 1 | 0 | 51 | 7 | 6
